# This is part of a sample that, as a whole, favours compounds with a hit. Of some 83,000 tested, about 20% had one in any assay.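 Each cell line was grown in a 96-well plate and treated with one concentration of compound for 48 hours. Values below 10 were considered active.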 A number with no mark means an inactive call.
# Tested on: HL-60(TB) leukemia
# Experiment: NCI-60 one-dose screen, 48 h (100 = growth as untreated, 0 = no growth, -100 = all killed)
# Settings: 10 µM unless noted
row,SMILES,growth
1,COC(=O)[C@@]12CC[C@@H](C)[C@]3(C[C@@H](c4ccoc4)OC3=O)[C@H]1CC[C@@H]1O[C@@]12C,104%
2,CCN1CCN(CC(=O)Nc2nc3ccc(NCc4ccc(Cl)cc4)cc3s2)CC1,29%
3,COc1ccc(C2CC(n3ccnc3)c3cc(OC)c(OC)c(OC)c32)cc1O (stereo unspecified),83.6%
4,C[C@@H]1CC2C3C[C@H](F)C4=CC(=O)C=C[C@]4(C)[C@@]3(F)[C@@H](O)C[C@]2(C)[C@@]1(O)C(=O)CO (stereo partly specified),99.1%
5,CCCC/C=N/NC(=S)NCc1ccccc1,105%
6,COc1ccc2nc3cc(Cl)ccc3c(N3CCN(c4nccc(Nc5ccc(Cl)cc5)n4)CC3)c2c1,48%

# Source: PubChem BioAssay (NCI)
